Data published in PubChem BioAssay AID1508600 (Functional Genomics Laboratory (NCATS/FGL), 2020).
The campaign covered roughly 53,000 sequences. About 3,700 (7%) were called active.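 Rule for the calls: active = gene knockdowns whose robust z-score for IL-1 alpha signal is at least 2 or at most -2, so actives lie on both sides; inactive = the rest.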 The entries come from a sample that favours actives as a whole.

Assay: Components of the Cytosolic LPS Sensing Pathway: Gene Identification via Genome-wide siRNA Screen;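 note: robust z of the log signal after scaling to non-targeting control siRNA wells of the plate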
Conditions: RAW264.7 macrophages, IL-1a HTRF, actives lie on both sides, screened at 100 nM (by protocol), cells primed 5 h with Pam3CSK4 first
Summary of the method: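 Read-out: IL-1a HTRF on supernatant, divided by plate negative-control median ×100, log-transformed and converted to robust z-score. Cells were RAW264.7 given 100 nM siRNA, Pam3CSK4-primed 5 hours, then LipidA-transfected 24 hour.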

z-score, inactive:
GGAAAUAAGCAGCGCAUGCTT against Ippk -1.27
GCCCGUCGGAUAUAAGAUUTT against Cd247 -0.351
GGUCACCCUGUUUAGGCCUTT against Fgd3 0.571
GGACCCUGCUUUUUAAAAATT against Harbi1 0.293
GGCCAUCGAACUCAAUCUCTT against Lrrc57 0.243
CCAAGCUUAUUGACAAUGATT against Spta1 0.213
CCAUGUACCAGAUUAAGUATT against Krt8 1.16
CCUUUUACACUCUAGUAUGTT against Ptger4 -0.349
GGGUAGGUAUCAAAAUAAUTT against 6030452D12Rik 0.172
GGAAUAUCACCAAACCAAATT against 2310057J18Rik -1.08
GGCAACUGACUAUUUAUUATT against Kcnk13 0.558
GGAAAUACUCUCAUCAUCGTT against Olfr214 -1.17
GGAGAUGAAGCUCUGGAUATT against Spock2 0.132
GGAGAAAGGAUUAUAGAUGTT against Klk7 0.202
GGAUUCGGACUUCAUAAUCTT against Dpp10 0.256
GGUACAUUGGCAUUGUGAATT against Hnrnpf 0.525
GGCGCAAUGCUCAUGUGAATT against Gzmc -0.54
GGAGUUUUCUCGAAACUUCTT against Fate1 0.993
CCUGAUGCCAGUUAACAGUTT against Rcan1 0.516
GGAGUUUAUGAAAUUCAACTT against Fcgrt 1.34
GCACUCCACUCUUCCAUCATT against Cxcl16 0.35
GGAAAAAUACUCCAUAUUCTT against Enam 0.0353
GGCUAACCGUAUCAGUCAUTT against Podnl1 -1.23
CCCAAAAACGUGACAUCUUTT against Inppl1 0.901
GCCCAGUUUGUCACAAAGCTT against Sorl1 -0.276
CCGUUGACCUGAAAAGGAATT against Clic4 -0.0288
GGAUGAAGAGCAUAACAGUTT against Sft2d2 -0.95
GCAUGGCUAUUUAACAUUCTT against Rpl7l1 0.171
GGAACUGAAGGGCAAUAUCTT against Kifc5b 1.99
GGCAUUCCCAGUCGUAAAGTT against Kctd3 -1.1
CGAAUUCAUACCAAGAAAGTT against Myo3a 0.477
GUCGCAUCUCCAAAAAUGGTT against Olfr340 -1.46
GCAAUUACCAGUAUGCUACTT against Tbx19 0.914
GGAAUACAAAGAUAGCUUCTT against Atrn 0.786
GGACAAAGAGGAAUGGAUATT against Tank -1.19
GGAUGAGGAGGAUACAAAGTT against Eif3c 0.228
GCUAGAUCCAUCCAUAUAGTT against Misp -1.26
GGAAAAUGUCCCACUUUUATT against Olfr70 -0.926
GGAGGAGCUGGAGAAAACATT against Psd4 -0.43
GCUACUUCGGGAAUUUUACTT against Ttc21a -1.16
CCCAGUAAAUAAGAGUACATT against Treml1 -1.33
GGAAGAUGAUUAUGAAGAUTT against Apc -0.143
GGACAUGGCUUUAUAACCUTT against Dcdc5 0.256
GCAGAUAAGAGUUCAAAUCTT against Oxa1l -0.499
CGGGUUCCCAGGAAUUAAGTT against Col4a6 0.304
GGAAAUCACCAACUUGGCCTT against Pou3f3 -0.0208
GGUAACAUCUCCAUCAGCCTT against Nxph3 0.34
CCUACGACCUGAAGAUAGCTT against Dscc1 -0.124
GGAUGGACUAAAUGAUGAUTT against Ythdf2 -0.00923
GGAGGAAAUGAUGAUUUUCTT against Kbtbd2 0.283
GCCUUUUGAUGCUUCCUCUTT against Rusf1 -0.696
CCUCAUGUCUGGCAUCUUGTT against Egr4 -1.7
GCAAGACUGAAAAUCCUGATT against Timm8a2 -1.2
GGCGUAACCUAACAUGGGATT against Clec1b -1.35
CGUACUCCAACAACACUUUTT against Pdzd8 -0.503
GGGUGUACAGAGGAUCCGATT against Atp2a3 0.187
GCUGGAUAUUUCUAAGUAUTT against A26c3 1.9
CGUGUGAAGCAGUUAUGAUTT against Pbx3 1.02
GGAAUGAGGUUUGUAGACUTT against Arsg -0.765
GCACAAACUUAUGCUCUUUTT against Klrc3 -1.76
GGUGAACCUCAAUAAUAUCTT against Tmod4 0.274
GGUCCAGAUCCACCAGAUUTT against Banp 1.11
CGAGCAAGCUUCUACAUACTT against AI182371 0.438
CCUGUUACCCUAUAUUUUGTT against Vmn1r82 -1.02
GGCCGUUUCCUACCUCAUGTT against Cckbr -1.09
GGAGAAGUGGUAGAAACUGTT against Brd8 -1.3
CCAAAUGACUUUGGUCCUATT against Vax2 0.576
CCCACAACUGCAAAUUGUGTT against Olfr782 -1.21
GGAGUCUUGGCCCUUUAAUTT against Zcchc12 -1.09
GGAGUACAUUGUGAAUGUUTT against Tnr -1.44
GCCUCUCAACAUGAAUUAATT against Gm9918 0.524
GGUAAAUUCAACUGGAAGGTT against Lyar 0.194
GGGCAAAAUACAAAAGGAGTT against Mlph -0.9
GUUGGUAGAUUCAGUUUUCTT against Vmn1r89 1.88
CGUGGAAGCUGUGUUAUCUTT against Il34 -0.112
GUCCCACUCAGGAGAAUUUTT against Lrrc61 0.917
CCUACUUCCGAGGUUUCUUTT against Ifnz -0.493
GCUGUGUAGCAUUUUAACATT against Ank2 -0.0376
CCGUCGUACACAAUCUUACTT against Fgfr4 -0.512
CCAUUGUCACUCCUAGUGUTT against Olfr1361 1.03
AGGAAAGAAAAUAUGCUGATT against Cox17 1.12
GCCAUACUUCCCUACAAAATT against Kctd19 0.233
CCGCUCACGUGAAAAAGUUTT against Tars2 0.327
GGUGCAUUUUCUAGAAUCATT against Usp45 0.933
GGCCGUGUGCAUCUUUGUGTT against Gpr20 1.43
GGCUAAGGAAUGUCAAUAATT against Dnajc5g 0.0787
GGUAAUUGAGCUGAGUUCUTT against Rad54l2 0.479

z-score, active:
GGAAAUGUACAAGACUGAUTT against Anxa2 2.29
GGCCCUCAAUACCUGUGGUTT against Olfr690 -3.13
CCUGGUGUUCGUGUACCUGTT against Cdk5r2 3.1
GAGCUCCUCUGCUUUCUCUTT against Ms4a6d -2.74
CGCAGAACGUGAACACCAATT against Smad3 -2.47
GGUUCUUGGUGAUGAUGAGTT against Pds5a -2.6
GCUUCAGUAUUUAUUUGCUTT against Usp28 2.27
GGAUCCUUACAAUAACAUUTT against Mmut 2.04
GGCUAUGUAGAUGGUUUUGTT against B830017H08Rik 2.65
GGAAAACGAGUCAAACUCATT against Lnx2 3.4
CGAGAGUGAUGCGCAUUUCTT against Sf3b5 -3.04
GGUGCUCUCAAGUGGGAUUTT against Gm5114 -2.15
GGACUAAAUGGUCAAGAUUTT against Rbm8a -2.74
CGUGACUCUGCUUUAACUCTT against Col27a1 -2.27
GGUAUGUAACGGUAUUUAATT against Gja1 2.66
GGCAGCAGAGAAGAAAGCCTT against Pld3 -3.16
GGAGAUGAUUUUGAACUUCTT against Retreg3 2.73
GGAAUAUUCACAGUCCGAGTT against Zfand3 -2.18
GGGUGUUUGGUUGUGAUCUTT against Arhgap33 -2.07
GGUUGUCAAGAAAUUACCCTT against Marchf10 2.14
GGUCCAAUUAACCUAUCUUTT against Ppip5k2 -2.06
